SMILES strings stand for the structures. Calls of active or inactive are those of the source. Calls follow the shape of the dose curve; as a rule, active = well fitted curve in the direction sought with a large enough effect in the repeat runs; inconclusive = weak or mixed curves; inactive = flat fitted curve, though single readings scatter.
% is scaled to controls: 0 for no effect and ±100 for the full control effect.

The first assay is described as follows: qHTS assay to test for compound auto fluorescence at 535 nm (green) in HEK293 cell free culture (AID 720682). Particulars: cell-free medium, green autofluorescence 485/535 nm, hits give high values; series mostly up to 91.3 µM. The method, boiled down: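 Fluorescein serves as the green reference fluorophore; each compound's intrinsic emission at 535 nm (excitation 485 nm) is reported as an equivalent amount of that dye, measured in serum-containing DMEM without cells.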
Background: Quantitative high-throughput screening tests each substance at several concentrations.
Consider `C[C@H](N)C(=O)c1ccccc1`, for which the molecule was called inactive.
Turning to `Cc1ccc2c(c1)C1CN(C)CCC1N2` (stereo not given), the result was inactive.
`O=C(CCl)NCO`: the outcome was inactive.
Still for that read-out and setting: then `COc1ccc2c(C(=O)c3ccc(Cl)cc3)c(C)n(CC(=O)O)c2c1`, with “inactive”; and `CNC(=O)O/N=C(/CSC)C(C)(C)C`, with “inactive”.
Still for that read-out and setting: the entry for `C=CC(=O)OCCN(C)C` is “inactive”; for `CCN[C@H](C)Cc1cccc(C(F)(F)F)c1` it is “inactive”.
Consider `CCNc1nc(NCC)nc(SC)n1`, for which the molecule was classed as inactive.
Turning to `CC(C)[N+](C)(CCC(C(N)=O)(c1ccccc1)c1ccccc1)C(C)C`, the activity change was -0.0088% [at 18.6 µM] (inactive).
Regarding `CCOC(=O)NC(C)(C)Cc1ccc(Cl)cc1`, the result was inactive.
Same read-out and setting: then `S=C=S`, with “inactive”; and `O=c1[nH]oc2c1CCNC2`, with “inactive”; and `C=C(Cl)CCl`, with “inactive”.
Consider `COC(=O)c1ccc(CBr)cc1`, for which the molecule was classed as inactive.
Consider `OP(O)c1ccccc1`, for which the outcome was inactive.
As to `CC(Cc1ccccc1)NCCn1cnc2c1c(=O)n(C)c(=O)n2C` (stereo not given), the call was inactive.
The same measure, in the same setting: then `C=CC=O`, with “inactive”; and `[P]#[In]`, with “inactive”; and `CN=CNc1ccc(C)cc1C`, with “inactive”.
As for `CCC1(CC)C(=O)C=CNC1=O`, the call was inactive.
Turning to `CCC(=O)OC1(c2ccccc2)CCN(C)CC1`, the molecule was classed as inactive.
As to `Brc1c(Br)c(Br)c(Br)c(Br)c1Br`, the activity change is 0.039% [at 3.72 µM] (inactive).
Regarding `C[C@H](CN1CCOCC1)C(C(=O)N1CCCC1)(c1ccccc1)c1ccccc1`, the outcome was inactive.
For the molecule `Clc1cc2c(cc1Cl)Oc1cc(Cl)c(Cl)cc1O2`, the activity change was -0.0409% [at 0.37 µM] (inactive).
As to `CC#Cc1cc(C)nc(Nc2ccccc2)n1`, the outcome was inactive.
Still for that read-out and setting: the entry for `C=CC1(C)OC(=O)N(c2cc(Cl)cc(Cl)c2)C1=O` (stereo not given) is “inactive”.
For `COc1ccc(C=O)cc1O`, the molecule was classed as inactive.
As for `CCC1(c2cccc(O)c2)CCCCN(C)C1` (stereo not given), the activity change is 0.0131% [at 18.6 µM] (inactive).
Consider `Oc1ccc(Cc2ccc(O)cc2)cc1`, for which the call was inactive.
As for `ClCOCCl`, the outcome was inactive.
For the molecule `[O-][Br+2]([O-])O`, the molecule was called inactive.
Turning to `O=P(O)(O)CN(CP(=O)(O)O)CP(=O)(O)O`, the activity change is -0.0587% [at 18.6 µM] (inactive).
For `ClC1=C(Cl)C2(Cl)C(CBr)CC1(Cl)C2(Cl)Cl` (stereo not given), the molecule was called inactive.
For the molecule `COc1cc(CCN)cc(OC)c1OC`, the result was inactive.
In the case of `N#CN`, the molecule was called inactive.
Same read-out and setting: the entry for `CCCC(C)(COC(N)=O)COC(N)=O` is “inactive”; for `C=C1CC[C@@]2(O)[C@H]3Cc4ccc(O)c5c4[C@@]2(CCN3CC2CC2)[C@H]1O5` it is “inactive”; for `COc1cccc([C@@]2(O)CCCC[C@@H]2CN(C)C)c1` it is “inactive”.
As for `CC[C@H](O)C(C[C@H](C)N(C)C)(c1ccccc1)c1ccccc1`, the molecule was called inactive.
As to `CCOC(=O)Nc1cccc(OC(=O)Nc2ccccc2)c1`, the outcome was inactive.

The nature of a further assay: qHTS assay to test for compound auto fluorescence at 590 nm (red) in HEK293 cell free culture (AID 720683). Particulars: cell-free medium autofluorescence, Ex540/Em590 red; series mostly up to 91.3 µM. An outline of the steps:
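Tox21 10K library compounds were pinned into cell-free DMEM with 10% FBS and fluorescence was read at excitation 540 nm. Activity is expressed as Rose Bengal sodium equivalency.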
Turning to `C[C@H](N)C(=O)c1ccccc1`, the result was inactive.
With `Cc1ccc2c(c1)C1CN(C)CCC1N2` (stereo not given), the call was inactive.
As to `O=C(CCl)NCO`, the result was inactive.
Same read-out and setting: the entry for `COc1ccc2c(C(=O)c3ccc(Cl)cc3)c(C)n(CC(=O)O)c2c1` is “inactive”; for `CNC(=O)O/N=C(/CSC)C(C)(C)C` it is “inactive”.
For the molecule `C=CC(=O)OCCN(C)C`, the molecule was called inactive.
`CCN[C@H](C)Cc1cccc(C(F)(F)F)c1`: the result was inactive.
On the same count and under the same terms, the entry for `CCNc1nc(NCC)nc(SC)n1` is “inactive”.
With `CC(C)[N+](C)(CCC(C(N)=O)(c1ccccc1)c1ccccc1)C(C)C`, the fluorescence, % of fluorescent control is 0.0889% [at 18.6 µM] (inactive).
Regarding `CCOC(=O)NC(C)(C)Cc1ccc(Cl)cc1`, the result was inactive.
For `S=C=S`, the molecule was classed as inactive.
For `O=c1[nH]oc2c1CCNC2`, the molecule was called inactive.
Still for that read-out and setting: the entry for `C=C(Cl)CCl` is “inactive”; for `COC(=O)c1ccc(CBr)cc1` it is “inactive”.
As to `OP(O)c1ccccc1`, the result was inactive.
On the same count and under the same terms, then `CC(Cc1ccccc1)NCCn1cnc2c1c(=O)n(C)c(=O)n2C` (stereo not given), with “inactive”; and `C=CC=O`, with “inactive”; and `[P]#[In]`, with “inactive”.
As to `CN=CNc1ccc(C)cc1C`, the molecule was classed as inactive.
In the case of `CCC1(CC)C(=O)C=CNC1=O`, the result was inactive.
For the molecule `CCC(=O)OC1(c2ccccc2)CCN(C)CC1`, the call was inactive.
Take `Brc1c(Br)c(Br)c(Br)c(Br)c1Br`: the fluorescence, % of fluorescent control is -0.398% [at 3.72 µM] (inactive).
With `C[C@H](CN1CCOCC1)C(C(=O)N1CCCC1)(c1ccccc1)c1ccccc1`, the call was inactive.
As for `Clc1cc2c(cc1Cl)Oc1cc(Cl)c(Cl)cc1O2`, the fluorescence, % of fluorescent control is 0.0291% [at 0.37 µM] (inactive).
`CC#Cc1cc(C)nc(Nc2ccccc2)n1`: the outcome was inactive.
On to `C=CC1(C)OC(=O)N(c2cc(Cl)cc(Cl)c2)C1=O` (stereo not given), for which the outcome was inactive.
Regarding `COc1ccc(C=O)cc1O`, the call was inactive.
Turning to `CCC1(c2cccc(O)c2)CCCCN(C)C1` (stereo not given), the fluorescence, % of fluorescent control is 0.0544% [at 18.6 µM] (inactive).
For `Oc1ccc(Cc2ccc(O)cc2)cc1`, the molecule was called inactive.
Turning to `ClCOCCl`, the molecule was called inactive.
`[O-][Br+2]([O-])O`: the result was inactive.
With `O=P(O)(O)CN(CP(=O)(O)O)CP(=O)(O)O`, the fluorescence, % of fluorescent control was 0.0352% [at 18.6 µM] (inactive).
With `ClC1=C(Cl)C2(Cl)C(CBr)CC1(Cl)C2(Cl)Cl` (stereo not given), the call was inactive.
Take `COc1cc(CCN)cc(OC)c1OC`: the molecule was called inactive.
For the molecule `N#CN`, the result was inactive.
Same read-out and setting: the entry for `CCCC(C)(COC(N)=O)COC(N)=O` is “inactive”; for `C=C1CC[C@@]2(O)[C@H]3Cc4ccc(O)c5c4[C@@]2(CCN3CC2CC2)[C@H]1O5` it is “inactive”.
Regarding `COc1cccc([C@@]2(O)CCCC[C@@H]2CN(C)C)c1`, the result was inactive.
As for `CC[C@H](O)C(C[C@H](C)N(C)C)(c1ccccc1)c1ccccc1`, the outcome was inactive.
Still for that read-out and setting: then `CCOC(=O)Nc1cccc(OC(=O)Nc2ccccc2)c1`, with “inactive”.

The values above are taken from PubChem BioAssay (Tox21).
